Screens as filed in PubChem.
TRHR agonist = activates the human TRH receptor. P34981. TRHR cells, calcium flux fluo-8, FDSS agonist mode. activation, % at 2 µM. hit rate 0.18% among 360,000; in the data active = activation above about 30%
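Fluo-8-loaded TRHR cells; 10 s baseline, compound added, kinetic Ca2+ fluorescence read 1/s, agonist mode.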
GLP1R ag = GLP-1 receptor (human) agonism; HEK293 GLP-1R CRE-luciferase, luminescence, 4-6 h; cells express a hypersensitive GLP-1R form; hit rate 0.007% among 380,000; Potency, µM (highest dose often 45.6 µM), most hits filed as activators; AID 624172
Target sequence (P43220 whole entry, looked up): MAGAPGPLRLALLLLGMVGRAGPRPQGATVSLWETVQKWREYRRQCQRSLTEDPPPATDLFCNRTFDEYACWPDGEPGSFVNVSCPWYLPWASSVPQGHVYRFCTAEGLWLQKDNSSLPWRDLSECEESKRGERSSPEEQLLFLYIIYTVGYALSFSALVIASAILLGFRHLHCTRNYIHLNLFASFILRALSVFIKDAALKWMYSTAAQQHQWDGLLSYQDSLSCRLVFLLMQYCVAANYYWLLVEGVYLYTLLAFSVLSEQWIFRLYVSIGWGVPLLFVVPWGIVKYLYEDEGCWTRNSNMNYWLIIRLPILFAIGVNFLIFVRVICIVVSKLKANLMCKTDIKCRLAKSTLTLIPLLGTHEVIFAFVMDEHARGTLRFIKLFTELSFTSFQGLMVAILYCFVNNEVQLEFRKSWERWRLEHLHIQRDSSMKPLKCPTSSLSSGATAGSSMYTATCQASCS
PTHR1 ag = PTHR1 (human) receptor agonism; Q03431; HEK293 GP2 PTHR1 cells, GloSensor cAMP luminescence, 1 h; Potency, µM (series often up to 115 µM), actives largely listed as activators; hit rate 0.075% among 410,000; note: nearly all actives have a fitted effect of over 55% in size
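HEK-293-derived GP2 cells expressing PTHR1 and a GloSensor cAMP reporter, 3,000/well, plated overnight, given luciferin plus IBMX (each 0.5 mM as added) for 1 h at 37 °C, then compound for 1 h at 37 °C. Luminescence was read after 15 min at room temperature.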
HEK293 tox = cytotoxicity counter-screen for GLP-1 receptor inverse agonists. HEK293 cAMP-luciferase reporter cells, luminescence, 24 h. Potency, µM (doses to about 38.3 µM), actives largely listed as inhibitors. hit rate 0.13% among 410,000. AID 624418;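 note: loss of luciferase light is scored as toxicity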
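1536-well qHTS counterscreen of the MLSMR; 200 cells/uL, 12 h pre-incubation, 23 nL cpd, 24 h at 37 deg C 5% CO2, luciferase detection reagent, 12 min RT, luminescence. Inhibition = undesired.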
TRHR PAM = TRH receptor (human) allosteric enhancement. P34981. TRHR cells, fluo-8 calcium fluorescence, EC20 TRH enhancement. enhancement, % at 2 µM. hit rate 0.66% among 360,000. AID 493056; in the data active = enhancement above about 30%
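TRHR-expressing cells loaded with fluo-8 calcium dye were read kinetically (ex 480/em 530) during compound addition, then stimulated with an EC20 of TRH (10 nM final). Enhancement of the Gq-mediated intracellular calcium response was scored.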
GLP-1R inv ag = acts as inverse agonist at human GLP-1 receptor; P43220; HEK293 GLP-1R CRE-luciferase, luminescence, 24 h; GLP-1R form is constitutively active; Potency, µM (doses to about 38.3 µM), hits mostly inhibitors; hit rate 1.6% among 410,000; AID 624417; note: nearly all actives have a fitted effect of over 55% in size
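Luminescence readout: a drop in cAMP-driven luciferase signal flags inverse agonism at a constitutively active GLP-1R stably expressed in HEK293. Compound exposure lasted 24 hr at 37 deg C, 5% CO2.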
Hits are given with their value; - = inactive; ? = inconclusive; . = not tested or not shown. Sampled rows, rich in hits. Any-hit rate of the full collection: about 2.4%. Unless noted, calls come from the whole dose curve; as a rule, active = well fitted curve in the direction sought with a large enough effect; inconclusive = small, poorly fitted or top-dose-only effect, or another doubt; inactive = no such curve, though single readings can be large; an effect the other way counts as inactive or inconclusive.

SMILES	TRHR agonist	GLP1R ag	PTHR1 ag	HEK293 tox	TRHR PAM	GLP-1R inv ag
CC1=C(C(=O)OCc2ccc3c(c2)OCO3)C(c2ccccc2)NC(=O)N1 (configuration not stated)	-	-	-	?	-	3.16µM
COc1ccc(Cl)c(Cn2c(NCCCN(C)C)nc3c2c(=O)n(C)c(=O)n3C)c1	-	-	-	-	-	-
O=C(O)COc1ccccc1C=NNC(=O)c1ccc(NS(=O)(=O)c2cccs2)cc1	.	-	-	-	.	-
COc1ccc(C(=O)N/N=C(\C)CC(=O)Nc2ccc(N(C)C)cc2)c(OC)c1	-	-	-	-	-	-
CCc1ccc(OCC(=O)N(Cc2ccco2)Cc2ccccc2Cl)cc1	-	.	-	-	-	10µM
CCn1c(SCC(=O)c2cc(C)n(-c3ccc(C(=O)OC)cc3)c2C)nnc1-c1cccnc1	-	-	-	-	-	11µM
CN(Cc1ccc(Cl)c(Cl)c1)C(=O)c1cccc(S(=O)(=O)N2CCN(Cc3ccccc3)CC2)c1	-	-	-	-	-	11µM
C=C(C1=CCN(S(=O)(=O)C(C)(C)C)[C@H]1CCO)c1ccccc1	.	-	-	-	.	?
Cc1ccc(OC(C)C(=O)Nc2ccncc2)cc1 (configuration not stated)	-	-	-	-	-	-
Cn1c(=O)c(=O)n(C)c2cc(S(=O)(=O)CCC(=O)Nc3cccc(C(F)(F)F)c3)ccc21	-	-	?	-	-	-
O=C(Nc1ccc(Cl)cc1)Nc1cccc(C(=O)O)c1	-	-	-	-	-	1µM
Cc1ccc2c(c1)c1c(n2CC(O)Cn2ccnc2C)C(=O)CCC1 (configuration not stated)	-	-	-	-	-	?
Cc1cccc(NC(=O)C23CCC(C)(C2Br)C3(C)C)c1 (configuration not stated)	-	-	-	-	-	3.5µM
CN(C)C/C=C/C(O)(c1ccccc1)c1ccccc1	-	-	-	-	-	-
CCOC(=O)c1c(NC(=O)CSc2nnnn2-c2ccccc2OCC)sc2c1CC(C)(C)NC2(C)C	-	-	-	?	-	10µM
Cc1ccc(C)c(N2CCN(C(=O)C(CC(C)C)NS(=O)(=O)c3ccc4nc(C)sc4c3)CC2)c1 (configuration not stated)	-	.	-	-	-	?
COc1ccc(CN2CCCC(CO)(Cc3ccc(F)cc3)C2)c(OC)c1OC (configuration not stated)	-	-	-	-	-	?
Clc1ccc(Cn2ncc3c(NCc4ccccc4)ncnc32)cc1	-	-	-	-	-	?
CCOc1ccc(Nc2ncnc(N)n2)cc1	-	-	-	-	-	-
Cc1nn(Cc2c(Cl)cccc2Cl)c(C)c1NC(=O)CCCn1nc([N+](=O)[O-])c(Cl)c1C	-	-	-	-	-	2.5µM
O=C(N=C1SC2CS(=O)(=O)CC2N1c1ccc(Br)cc1Cl)C1CC1 (configuration not stated)	-	-	-	-	-	-
O=S(=O)(c1ccc(Cl)cc1)c1nc(-c2cccs2)oc1SCc1ccccc1F	-	.	-	-	-	10µM
O=C(Nc1ccccc1)Nc1ccc(Cl)nc1Cl	.	-	-	-	.	?
O=C(Nc1cccc(C(=O)O)c1)Nc1ccccc1Cl	-	-	-	-	-	4.5µM
O=C1/C(=C\c2ccccc2)SC(=S)N1CCC(=O)N1CCCCC1CCO (configuration not stated)	-	-	-	?	-	?
CCOc1ccc(C(=O)Nc2cccc(C)n2)cc1	-	-	-	-	41	?
COc1cc(/C=C/C(=O)c2ccc3c(c2)OCO3)cc(Cl)c1O	197	-	-	-	-	11µM
CCOc1cc(C(=O)Nc2ccc3nc(Nc4cccc(Cl)c4)cc(C)c3c2)cc(OCC)c1OCC	-	-	-	-	-	5.6µM
COc1ccc(-c2cc(C(F)(F)F)n3nc(C(=O)Nc4cc(C)ccc4C)cc3n2)cc1	-	.	-	-	-	-
O=C(Nc1ccc(Cl)cc1)N1CCCN(c2ccc(C(F)(F)F)cc2[N+](=O)[O-])CC1	-	-	-	?	-	2.8µM
